Assay results: PubChem BioAssay AID1159580 (chemical genetic matrix, 2015)
Among all 5,500 compounds or so, about 2,000 (36%) were called active. Roughly 18% stayed inconclusive and do not appear here. Rule as the data show it: active = normalized growth mostly below about 0.91 (no sharp cut-off); inconclusive = no clear call, values can overlap the other calls; inactive = mostly above about 0.92. The list shows a part of the results.

Assay: chemical genetic growth profiling, strain panel (AID 1159580);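 also: tested at 20 µM; growth read once vehicle control cultures reached saturation at 30 °C; 1 = growth at the plate median or of vehicle wells; lower values mean less growth of the strain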
Conditions: growth OD

Measured: normalized growth

CC(=O)Oc1cccc(O)c1
inactive: S. cerevisiae deletion strains, locus YJR075W, strain HOC1, stronger effect = lower value 1 | S. cerevisiae deletion strains, locus YKL009W, strain mrt4, stronger effect = lower value 1.01 | S. cerevisiae deletion strains, locus YKL068W, stronger effect = lower value 1 | S. cerevisiae deletion strains, locus YKL085W, strain MDH1 (second series), stronger effect = lower value 1 | S. cerevisiae deletion strains, locus YKL085W, strain MDH1, stronger effect = lower value 1 | S. cerevisiae deletion strains, locus YKL160W, strain elf1, stronger effect = lower value 1.01 | S. cerevisiae deletion strains, locus YKL190W, strain CNB1, stronger effect = lower value 1 | S. cerevisiae deletion strains, locus YKR001C, strain vps1, stronger effect = lower value 1.02 | S. cerevisiae deletion strains, locus YKR026C, strain gcn3, stronger effect = lower value 1.01 | S. cerevisiae deletion strains, locus YKR091W, strain srl3, stronger effect = lower value 1.01 | S. cerevisiae deletion strains, locus YLL001W, strain dnm1, stronger effect = lower value 1.02 | S. cerevisiae deletion strains, locus YLL026W, stronger effect = lower value 1.01 | S. cerevisiae deletion strains, locus YLL041C, strain sdh2, stronger effect = lower value 1.01 | S. cerevisiae deletion strains, locus YLR027C, strain aat2, stronger effect = lower value 1.03 | S. cerevisiae deletion strains, locus YLR039C, strain RIC1, stronger effect = lower value 1.04 | S. cerevisiae deletion strains, locus YLR058C, strain SHM2, stronger effect = lower value 1.01 | S. cerevisiae deletion strains, locus YLR102C, strain apc9, stronger effect = lower value 1.01 | S. cerevisiae deletion strains, locus YLR113W, strain HOG1, stronger effect = lower value 0.982 | S. cerevisiae deletion strains, locus YLR221C, strain rsa3, stronger effect = lower value 1.03 | S. cerevisiae deletion strains, locus YLR258W, strain gsy2, stronger effect = lower value 1.02 | S. cerevisiae deletion strains, locus YLR262C, strain YPT6 (second series), stronger effect = lower value 1.04 | S. cerevisiae deletion strains, locus YLR262C, strain YPT6, stronger effect = lower value 1.05 | S. cerevisiae deletion strains, locus YLR268W, strain sec22, stronger effect = lower value 1.02 | S. cerevisiae deletion strains, locus YLR320W, strain mms22, stronger effect = lower value 1.04 | S. cerevisiae deletion strains, locus YLR330W, strain CHS5, stronger effect = lower value 1.01 | S. cerevisiae deletion strains, locus YLR342W, strain FKS1 (second series), stronger effect = lower value 1.01 | S. cerevisiae deletion strains, locus YLR342W, strain FKS1, stronger effect = lower value 1.03 | S. cerevisiae deletion strains, locus YLR357W, strain rsc2, stronger effect = lower value 1.02 | S. cerevisiae deletion strains, locus YLR370C, strain arc18, stronger effect = lower value 1.01 | S. cerevisiae deletion strains, locus YLR371W, strain rom2, stronger effect = lower value 1 | S. cerevisiae deletion strains, locus YLR384C, strain iki3, stronger effect = lower value 1.01 | S. cerevisiae deletion strains, locus YLR418C, strain cdc73, stronger effect = lower value 1.05 | S. cerevisiae deletion strains, locus YML016C, strain PPZ1, stronger effect = lower value 1.01 | S. cerevisiae deletion strains, locus YML032C, strain rad52, stronger effect = lower value 1.02 | S. cerevisiae deletion strains, locus YML120C, strain ndi1, stronger effect = lower value 1.01 | S. cerevisiae deletion strains, locus YML124C, strain tub3, stronger effect = lower value 1.01 | S. cerevisiae deletion strains, locus YMR058W, strain fet3, stronger effect = lower value 1.03 | S. cerevisiae deletion strains, locus YMR078C, strain ctf18, stronger effect = lower value 1.02 | S. cerevisiae deletion strains, locus YMR125W, strain sto1, stronger effect = lower value 1.03 | S. cerevisiae deletion strains, locus YMR129W, stronger effect = lower value 1.01 | S. cerevisiae deletion strains, locus YMR205C, strain PFK2, stronger effect = lower value 1.03 | S. cerevisiae deletion strains, locus YMR223W, strain ubp8, stronger effect = lower value 1.02 | S. cerevisiae deletion strains, locus YMR231W, strain pep5, stronger effect = lower value 1.01 | S. cerevisiae deletion strains, locus YMR263W, strain SAP30, stronger effect = lower value 1 | S. cerevisiae deletion strains, locus YMR307W, strain GAS1, stronger effect = lower value 0.985 | S. cerevisiae deletion strains, locus YNL067W, strain RPL9B, stronger effect = lower value 0.996 | S. cerevisiae deletion strains, locus YNL071W, strain lat1, stronger effect = lower value 1.02 | S. cerevisiae deletion strains, locus YNL128W, strain TEP1, stronger effect = lower value 1.01 | S. cerevisiae deletion strains, locus YNL183C, strain NPR1, stronger effect = lower value 0.938 | S. cerevisiae deletion strains, locus YNL209W, strain ssb2, stronger effect = lower value 1.04 | S. cerevisiae deletion strains, locus YNL233W, strain BNI4, stronger effect = lower value 0.993 | S. cerevisiae deletion strains, locus YNL248C, strain rpa49, stronger effect = lower value 1.03 | S. cerevisiae deletion strains, locus YNL250W, strain rad50, stronger effect = lower value 1.06 | S. cerevisiae deletion strains, locus YNL271C, strain bni1, stronger effect = lower value 1.01 | S. cerevisiae deletion strains, locus YNL298W, strain CLA4, stronger effect = lower value 1.03 | S. cerevisiae deletion strains, locus YNL307C, strain MCK1, stronger effect = lower value 1.02 | S. cerevisiae deletion strains, locus YNL322C, strain KRE1 (second series), stronger effect = lower value 1.01 | S. cerevisiae deletion strains, locus YNR049C, strain mso1, stronger effect = lower value 1 | S. cerevisiae deletion strains, locus YNR052C, strain pop2, stronger effect = lower value 1.01 | S. cerevisiae deletion strains, locus YOL006C, strain TOP1, stronger effect = lower value 0.999 | S. cerevisiae deletion strains, locus YOL012C, strain htz1 0.912 | S. cerevisiae deletion strains, locus YOL147C, strain pex11, stronger effect = lower value 1.01 | S. cerevisiae deletion strains, locus YOR001W, strain rrp6, stronger effect = lower value 1.05 | S. cerevisiae deletion strains, locus YOR061W, strain CKA2, stronger effect = lower value 1.01 | S. cerevisiae deletion strains, locus YOR069W, strain VPS5, stronger effect = lower value 1 | S. cerevisiae deletion strains, locus YOR070C, strain gyp1, stronger effect = lower value 1.02 | S. cerevisiae deletion strains, locus YOR080W, strain dia2, stronger effect = lower value 1.01 | S. cerevisiae deletion strains, locus YOR083W, strain WHI5, stronger effect = lower value 1.01 | S. cerevisiae deletion strains, locus YOR106W, strain vam3, stronger effect = lower value 1.02 | S. cerevisiae deletion strains, locus YOR136W, strain idh2, stronger effect = lower value 1.02 | S. cerevisiae deletion strains, locus YOR144C, strain elg1, stronger effect = lower value 1.01 | S. cerevisiae deletion strains, locus YOR184W, strain ser1, stronger effect = lower value 1.03 | S. cerevisiae deletion strains, locus YOR231W, strain MKK1, stronger effect = lower value 0.977 | S. cerevisiae deletion strains, locus YOR265W, strain rbl2, stronger effect = lower value 1 | S. cerevisiae deletion strains, locus YOR270C, strain vph1, stronger effect = lower value 1.07 | S. cerevisiae deletion strains, locus YOR290C, strain snf2, stronger effect = lower value 1.01 | S. cerevisiae deletion strains, locus YOR316C, strain cot1, stronger effect = lower value 1.01 | S. cerevisiae deletion strains, locus YPL051W, strain arl3, stronger effect = lower value 1.04 | S. cerevisiae deletion strains, locus YPL078C, strain atp4, stronger effect = lower value 1.03 | S. cerevisiae deletion strains, locus YPL106C, strain sse1, stronger effect = lower value 1.01 | S. cerevisiae deletion strains, locus YPL240C, strain hsp82, stronger effect = lower value 1.03 | S. cerevisiae deletion strains, locus YPL241C, strain CIN2, stronger effect = lower value 1.01 | S. cerevisiae deletion strains, locus YPL256C, strain CLN2, stronger effect = lower value 0.951 | S. cerevisiae deletion strains, locus YPR119W, strain clb2, stronger effect = lower value 1.01 | S. cerevisiae deletion strains, locus YPR141C, strain kar3, stronger effect = lower value 1.01 | S. cerevisiae deletion strains, locus YPR163C, strain tif3, stronger effect = lower value 1.02 | S. cerevisiae deletion strains, locus YPR167C, strain met16, stronger effect = lower value 1.01 | S. cerevisiae deletion strains, strain wtn01, stronger effect = lower value 1.03 | S. cerevisiae strains, strain wild type, stronger effect = lower value 1.01
